Screens from PubChem BioAssay.
AMPAR-TARP mod – modulators of GluA2-stargazin AMPA receptor complexes, primary screen, cell-based, membrane potential dye; Voltage-dependent calcium channel gamma-2 subunit (Mus musculus) + Glutamate receptor 2 …; HEK293 GluA2+stargazin, membrane potential dye (FDSS), glutamate EC50; hits were called plate by plate, in both directions; calls only at 30 µM; 3.5% of 40,000 active;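 active = any of four per-well response measures lying three or more SD from its plate-wide compound average, in either direction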
GIRK2 act – activators of NPY4-receptor-primed GIRK2 channels, summary, cell-based, HEK293, thallium flux; activation (% efficacy), % for hits at 37.5 µM; G protein-activated inward rectifier potassium channel 2 (Homo sapiens), P48051; HEK293 GIRK2/NPY4 cells, thallium flux fluorescence; 34,000 tested, under 10 active;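 active = primary screen hit, no activity in plain HEK293 cells, and in GIRK2-only cells above 5% efficacy rising with concentration; inactive = the rest, including fluorescent compounds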;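 note: efficacy is normalized control-subtracted fluorescence 15 s after thallium addition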
Active calls of the source: *. The full list was thinned out, with hits kept by preference.

How did CC(=O)Cn1c(=O)c2c(nc3n2CC(C)CN3c2ccc(Br)cc2)n(C)c1=O (stereo not given) do in these assays?
AMPAR-TARP mod: inactive; GIRK2 act: inactive

How did COc1cccc(C(CNC(=O)c2cccc3ccccc23)N2CCOCC2)c1 (stereo not given) do in these assays?
AMPAR-TARP mod: active

What do the screens show for `Cc1cccc(C(=O)N2CCN(c3nc(C)cc(N4CCCCC4)n3)CC2)c1`?
AMPAR-TARP mod: active

Results for C=CCn1c(N/N=C/c2cccc(OC)c2O)nc2c1c(=O)n(C)c(=O)n2C ?
AMPAR-TARP mod: active

How did O=C(C1CCCC1)N1CCc2ccc(NS(=O)(=O)Cc3ccccc3)cc21 do in these assays?
AMPAR-TARP mod: active; GIRK2 act: inactive

How did O=S(=O)(c1ccccc1)c1nc(-c2ccccc2Cl)oc1N1CCCC1 do in these assays?
AMPAR-TARP mod: active; GIRK2 act: inactive

What do the screens show for `CCN(CC)C(=O)Cn1cnc2c(cnn2-c2ccc(C)cc2C)c1=O`?
AMPAR-TARP mod: inactive

Results for Cc1cc(=O)[nH]c(-n2nc(-c3ccco3)cc2NC(=O)c2cccs2)n1 ?
AMPAR-TARP mod: inactive; GIRK2 act: inactive

What do the screens show for `CCOC(=O)c1csc(NC(=O)Cn2nc(-c3cc(OC)ccc3OC)ccc2=O)n1`?
AMPAR-TARP mod: inactive

How did COc1ccc(NC(=O)Cc2csc(Nc3ccccc3)n2)cc1Cl do in these assays?
AMPAR-TARP mod: inactive; GIRK2 act: inactive

What do the screens show for `Cc1cc(-c2nnc(NC(=O)c3cccc(C(F)(F)F)c3)o2)nn1C`?
AMPAR-TARP mod: inactive; GIRK2 act: inactive

Results for Cc1cccc(Nc2ccc(N3CCN(S(=O)(=O)N(C)C)CC3)nn2)n1 ?
AMPAR-TARP mod: active; GIRK2 act: inactive

How did CCC(=O)Nc1ccc(N2CCCCC2=O)c(OC)c1 do in these assays?
AMPAR-TARP mod: active

What do the screens show for `Cc1ccc2nc3c(cc(C(=O)NCC(=O)OC(C)C)n3Cc3ccccc3)c(=O)n2c1`?
AMPAR-TARP mod: inactive; GIRK2 act: inactive

Results for CC(C(=O)N1CCCC1)c1ccc([N+](=O)[O-])cc1 (stereo not given) ?
AMPAR-TARP mod: inactive

How did COC(=O)c1sccc1S(=O)(=O)N1CCN(c2ccccc2F)CC1 do in these assays?
AMPAR-TARP mod: active

How did Cc1ccc(C)c(NC(=O)C(=O)NCCOc2ccc(F)cc2)c1 do in these assays?
AMPAR-TARP mod: inactive; GIRK2 act: inactive

How did COc1ccc(CCNC(=O)NCC2(O)CCCC2)cc1 do in these assays?
AMPAR-TARP mod: inactive; GIRK2 act: inactive

What do the screens show for `COc1ccc(S(=O)(=O)NCC(c2ccsc2)N(C)C)cc1Cl` (stereo not given)?
AMPAR-TARP mod: inactive; GIRK2 act: inactive

What do the screens show for `CC(=O)c1cccc(NC(=O)Cn2cc(-c3ccc(Cl)cc3)c(N3CCOCC3)n2)c1`?
GIRK2 act: inactive

What do the screens show for `O=C(CSc1nc(=O)n(CCO)c2c1CCC2)Nc1ccc(F)c([N+](=O)[O-])c1`?
AMPAR-TARP mod: active; GIRK2 act: inactive

Results for O=C(NCc1cccs1)NCC(O)(c1cccs1)C1CC1 (stereo not given) ?
AMPAR-TARP mod: inactive; GIRK2 act: inactive

How did CSc1cccc(C(=O)Nc2ccc3ncsc3c2)c1 do in these assays?
AMPAR-TARP mod: inactive; GIRK2 act: inactive

Results for Cc1ccc(Nc2cc(C)nc(N3CCN(C(=O)COc4ncccn4)CC3)n2)cc1 ?
AMPAR-TARP mod: active; GIRK2 act: inactive

Results for COc1cc(C)c(C)cc1S(=O)(=O)NCC1CCN(C)CC1 ?
AMPAR-TARP mod: inactive

How did CC(C(=O)N1CCN(c2cccc(Cl)c2)CC1)c1ccc([N+](=O)[O-])cc1 (stereo not given) do in these assays?
AMPAR-TARP mod: active

How did CN1CC(c2nc3ccccc3n2Cc2ccccc2F)CC1=O (stereo not given) do in these assays?
AMPAR-TARP mod: inactive

What do the screens show for `C=CCn1c(=S)[nH]c2scc(-c3ccc(Cc4ccccc4)cc3)c2c1=O`?
AMPAR-TARP mod: inactive

What do the screens show for `COc1ccc(N2CCN(C(c3cccs3)C(C)NS(=O)(=O)c3ccc(F)cc3)CC2)cc1` (stereo not given)?
AMPAR-TARP mod: inactive

Results for Cc1[nH]c(=O)[nH]c(=O)c1CC(=O)N1CCN(c2ccccc2)CC1 ?
AMPAR-TARP mod: inactive; GIRK2 act: inactive

How did CC(=O)Nc1ccc(NC(=O)Cn2cnc3c(nnn3C)c2=O)cc1 do in these assays?
AMPAR-TARP mod: inactive; GIRK2 act: inactive

Results for O=C(COc1ccc(Cl)cc1)Nc1ccc2c(c1)N(C(=O)c1ccco1)CC2 ?
AMPAR-TARP mod: inactive; GIRK2 act: inactive

Results for CC(=O)Nc1ccc(NC(=O)c2nnn(-c3ccc(Cl)cc3)c2N)cc1 ?
AMPAR-TARP mod: inactive; GIRK2 act: inactive

How did CCC(=O)Nc1nc2ccc([N+](=O)[O-])cc2s1 do in these assays?
AMPAR-TARP mod: active; GIRK2 act: inactive

What do the screens show for `O=C(Nc1ccc(F)c(F)c1)c1ccc(=O)n(Cc2cccc(Cl)c2)c1`?
AMPAR-TARP mod: active; GIRK2 act: inactive

How did COc1ccc(-c2nnc(NC(=O)c3ccc(F)cc3)o2)cc1OC do in these assays?
AMPAR-TARP mod: inactive; GIRK2 act: inactive

What do the screens show for `COC(=O)N1CCC(CNC(=O)CCc2ccccc2)CC1`?
AMPAR-TARP mod: active; GIRK2 act: inactive

How did CCCCN1CC(c2nc3ccccc3n2CCOc2ccccc2)CC1=O (stereo not given) do in these assays?
AMPAR-TARP mod: inactive

What do the screens show for `N#Cc1ccccc1NC(=O)c1ccc(N2CCCCS2(=O)=O)cc1`?
AMPAR-TARP mod: inactive; GIRK2 act: inactive

How did CS(=O)(=O)c1ccc(C(=O)Nc2nnc(-c3cccnc3)o2)cc1 do in these assays?
AMPAR-TARP mod: active; GIRK2 act: inactive

What do the screens show for `CCCNC(=O)c1c(N)n(-c2ccc(OC)cc2OC)c2nc3ccccc3nc12`?
AMPAR-TARP mod: inactive; GIRK2 act: inactive

Results for C=CCN1CC(c2nc3ccccc3n2Cc2ccccc2Cl)CC1=O (stereo not given) ?
AMPAR-TARP mod: inactive

What do the screens show for `Cc1ccc(S(=O)(=O)N2CCCCC2CC(=O)NCc2ccccn2)cc1` (stereo not given)?
AMPAR-TARP mod: inactive; GIRK2 act: inactive

Results for CCc1ccc(Oc2cc(N3CCC(C(=O)NCCC4=CCCCC4)CC3)ncn2)cc1 ?
AMPAR-TARP mod: inactive; GIRK2 act: inactive

How did CC(C)c1noc(CCCN)n1 do in these assays?
AMPAR-TARP mod: inactive; GIRK2 act: inactive

Results for O=C(CSCc1ccccc1)N1CCN(Cc2nnnn2-c2ccc(F)c(F)c2)CC1 ?
AMPAR-TARP mod: active; GIRK2 act: inactive

Results for COc1ccc(C(=O)Nc2cc(C)nn2-c2nc(-c3ccccc3)cs2)c(OC)c1 ?
GIRK2 act: inactive

Results for O=C(Nc1sc2c(c1C(=O)O)CCC2)c1cccc(Cl)c1 ?
AMPAR-TARP mod: active
